Source: PubChem BioAssay (several laboratories)
Only some compounds are listed: those with a hit (about 1.4% of all), similar ones and a draw of the others.
HTR5A ag ctr: activates human HTR5A in OPRM1-OPRD1 agonist counter-screen; P47898; HTR5A agonist assay, luminescence, cell-based; activation, % at 9.3 µM; actives 0.61% (n = 340,000); AID 504692; in the data active = activation mostly above about 9.5%, no sharp cut-off; inactive = mostly below about 7.6%
HTR5A inv ag: counter-screen for OPRM1-OPRD1 inverse agonists: human HTR5A inverse agonism. P47898. HTR5A cell line, luminescence. inhibition, % at 9.3 µM. actives 0.083% (n = 340,000); in the data active = inhibition mostly above about 23%, no sharp cut-off; inactive = mostly below about 18%
MOR-DOR inv ag: inverse agonist of human OPRM1-OPRD1 heterodimerization; P35372+P41143; inhibition, % at 9.3 µM; actives 0.21% (n = 340,000); cell-based MOR-DOR heterodimer luminescence, inverse agonism; in the data active = inhibition above about 22%, passing the limit was not always enough
Target sequence (P35372 whole entry, looked up): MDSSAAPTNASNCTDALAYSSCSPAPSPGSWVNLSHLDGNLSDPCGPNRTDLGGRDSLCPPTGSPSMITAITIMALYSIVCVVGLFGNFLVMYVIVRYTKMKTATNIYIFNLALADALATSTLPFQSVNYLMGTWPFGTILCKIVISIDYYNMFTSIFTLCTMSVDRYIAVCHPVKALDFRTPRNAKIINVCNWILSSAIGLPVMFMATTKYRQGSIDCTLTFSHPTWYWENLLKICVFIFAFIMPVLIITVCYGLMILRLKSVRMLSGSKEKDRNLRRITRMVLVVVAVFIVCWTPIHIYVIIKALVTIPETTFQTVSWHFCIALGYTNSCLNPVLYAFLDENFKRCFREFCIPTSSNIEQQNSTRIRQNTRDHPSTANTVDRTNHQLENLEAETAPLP
Target sequence (P41143 whole entry, looked up): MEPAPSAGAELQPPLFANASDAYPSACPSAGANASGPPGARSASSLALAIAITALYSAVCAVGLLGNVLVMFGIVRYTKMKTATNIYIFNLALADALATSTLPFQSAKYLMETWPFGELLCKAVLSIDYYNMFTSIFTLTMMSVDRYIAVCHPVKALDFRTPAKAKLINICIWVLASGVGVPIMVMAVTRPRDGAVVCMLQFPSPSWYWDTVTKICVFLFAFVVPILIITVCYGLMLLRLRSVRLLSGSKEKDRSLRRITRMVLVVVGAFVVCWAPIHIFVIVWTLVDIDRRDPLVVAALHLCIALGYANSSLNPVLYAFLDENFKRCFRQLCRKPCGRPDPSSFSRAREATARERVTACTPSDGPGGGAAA
pCIP destab: p/CIP protein destabilization | AID 1984 | F442A p/CIP-EGFP cells, EGFP fluorescence, 16 h | actives 0.01% (n = 290,000) | decrease of EGFP signal, % at 10 µM;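 active = EGFP signal decrease of at least 30% at 10 µM or well 3 SD below plate mean, unless failing retest; inactive = the rest, including hits failing retest or dose response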
MIN6 prolif-1: inducers of beta-cell replication in MIN6 cells; MIN6 cells proliferation, ATPlite luminescence, 48 h; cells starved in 0.2% serum; 100% = growth in 10% serum; proliferation, % at 10 µM; actives 0.29% (n = 330,000); AID 2380;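 active = compounds whose signal lies at least 3.5 SD above the mean of all wells on their plate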
OPRM1-OPRD1 ag: OPRM1-OPRD1 heterodimerization agonism | cells, luminescence | AID 504326 | activation, % at 9.3 µM | actives 0.3% (n = 340,000) | P35372+P41143; in the data active = activation above about 18%
MIN6 prolif-2: MIN6 beta-cell replication induction, confirmed; shares compounds with MIN6 prolif-1; MIN6 beta-cell proliferation, ATPlite luminescence, 48 h; cells kept in 0.2% serum; scaled between 0.2% and 10% serum; proliferation increase, % at 50 µM; 920 tested, under 10 active;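 active = proliferation increase above 40% at any of the four tested concentrations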
Numbers stand for hits.

For COc1ccc(-n2c(N)c(C(=O)NCc3ccco3)sc2=S)cc1 the results were HTR5A ag ctr inactive, HTR5A inv ag inactive, MOR-DOR inv ag inactive, pCIP destab inactive, MIN6 prolif-1 inactive and OPRM1-OPRD1 ag inactive.
Screening COc1ccccc1NC(=O)N1CCN(c2ccccc2F)CC1 returned HTR5A ag ctr inactive, HTR5A inv ag inactive, MOR-DOR inv ag inactive, pCIP destab inactive, MIN6 prolif-1 7.3, OPRM1-OPRD1 ag inactive and MIN6 prolif-2 inactive.
Screening O=C(NCc1ccco1)C1CC(=O)N(c2ccc(O)cc2)C1 (stereo unspecified) returned HTR5A ag ctr inactive, HTR5A inv ag inactive, MOR-DOR inv ag inactive, pCIP destab inactive, MIN6 prolif-1 4.7, OPRM1-OPRD1 ag inactive and MIN6 prolif-2 inactive.
Screening COc1cc(OC)cc(-c2c(-c3cccs3)c3cc(-c4ccc(CN5CCOCC5)cc4)ccc3n2C)c1 returned HTR5A ag ctr inactive, HTR5A inv ag inactive, MOR-DOR inv ag inactive, MIN6 prolif-1 inactive and OPRM1-OPRD1 ag inactive.
For CN(CCc1ccccc1)C(=O)c1ccc(NC(=O)Cc2ccc(NC(=O)C3CCN(C(=O)c4ccccc4)CC3)cc2)cc1 the results were HTR5A ag ctr inactive, HTR5A inv ag inactive, MOR-DOR inv ag inactive and OPRM1-OPRD1 ag inactive.
`CC(C)CCNc1nc(N)c([N+](=O)[O-])c(NC2CCCCC2)n1` gave HTR5A ag ctr inactive, HTR5A inv ag inactive, MOR-DOR inv ag inactive, pCIP destab inactive, MIN6 prolif-1 8.8, OPRM1-OPRD1 ag inactive and MIN6 prolif-2 inactive.
`O=C(O)c1cccc(Nc2nc3ccccc3nc2NS(=O)(=O)c2ccc(F)cc2)c1` gave HTR5A ag ctr inactive, HTR5A inv ag inactive, MOR-DOR inv ag inactive, MIN6 prolif-1 inactive and OPRM1-OPRD1 ag inactive.
`COc1ccccc1NC(=O)CCCN1C(=O)C(c2ccccc2)Oc2cccnc21` (stereo unspecified) gave HTR5A ag ctr inactive, HTR5A inv ag inactive, MOR-DOR inv ag inactive, pCIP destab inactive, MIN6 prolif-1 13, OPRM1-OPRD1 ag inactive and MIN6 prolif-2 inactive.
For Cc1cccc(S(=O)(=O)Nc2nc3ccccc3nc2Nc2cccc(C(=O)O)c2)c1 the results were HTR5A ag ctr inactive, HTR5A inv ag inactive, MOR-DOR inv ag inactive, pCIP destab inactive, MIN6 prolif-1 6.6, OPRM1-OPRD1 ag inactive and MIN6 prolif-2 inactive.
Screening CC1CN(S(=O)(=O)c2ccc(C(=O)N3CCc4ccccc43)cc2)CC(C)O1 (stereo unspecified) returned HTR5A ag ctr inactive, HTR5A inv ag inactive, MOR-DOR inv ag inactive, MIN6 prolif-1 inactive and OPRM1-OPRD1 ag inactive.
`O=C(CCC(=O)OCC(=O)c1ccc([N+](=O)[O-])cc1)NC1CCCCC1` gave HTR5A ag ctr inactive, HTR5A inv ag inactive, MOR-DOR inv ag inactive, pCIP destab inactive, MIN6 prolif-1 inactive and OPRM1-OPRD1 ag inactive.
For O=C(O)C1C2OC(C(Br)C2Br)C1C(=O)O (stereo unspecified) the results were HTR5A ag ctr inactive, HTR5A inv ag inactive, MOR-DOR inv ag inactive and OPRM1-OPRD1 ag inactive.
`CCOC(=O)C1CCCN(CCc2ccccc2)C1` (stereo unspecified) gave HTR5A ag ctr inactive, HTR5A inv ag inactive, MOR-DOR inv ag inactive, pCIP destab inactive, MIN6 prolif-1 inactive and OPRM1-OPRD1 ag inactive.
CC(C)Cn1nc(NC(=O)c2ccco2)c2cc3ccccc3nc21 was read as HTR5A ag ctr inactive, HTR5A inv ag inactive, MOR-DOR inv ag inactive, pCIP destab inactive, MIN6 prolif-1 6.8, OPRM1-OPRD1 ag inactive and MIN6 prolif-2 inactive.
`CCOC(=O)/C=C1\SC(C)C(=O)N1CC(=O)N(CCC#N)c1ccccc1` (stereo unspecified) gave HTR5A ag ctr inactive, HTR5A inv ag inactive, MOR-DOR inv ag inactive, MIN6 prolif-1 inactive and OPRM1-OPRD1 ag inactive.
Screening Cc1ccc(OCCN2C(=O)NC3(CCc4ccccc4C3)C2=O)cc1 (stereo unspecified) returned HTR5A ag ctr inactive, HTR5A inv ag inactive, MOR-DOR inv ag inactive, pCIP destab inactive, MIN6 prolif-1 7.2, OPRM1-OPRD1 ag inactive and MIN6 prolif-2 inactive.
CCOc1ncccc1C(=O)Nc1ccc2c(C)cc(=O)oc2c1 was read as HTR5A ag ctr inactive, HTR5A inv ag inactive, MOR-DOR inv ag inactive, pCIP destab inactive, MIN6 prolif-1 8.1, OPRM1-OPRD1 ag inactive and MIN6 prolif-2 inactive.
`CC(OC(=O)c1cccc(-n2cnnn2)c1)c1nc2ccccc2c(=O)[nH]1` (stereo unspecified) gave HTR5A ag ctr inactive, HTR5A inv ag inactive, MOR-DOR inv ag inactive, MIN6 prolif-1 inactive and OPRM1-OPRD1 ag inactive.
CCN(C(=O)CSc1ncccn1)c1c(N)n(Cc2ccccc2)c(=O)[nH]c1=O was read as HTR5A ag ctr inactive, HTR5A inv ag inactive, MOR-DOR inv ag inactive, MIN6 prolif-1 16, OPRM1-OPRD1 ag inactive and MIN6 prolif-2 inactive.
`O=C(CSc1nnc(NC(=O)c2c(F)cccc2F)s1)NC1CCCCC1` gave HTR5A ag ctr inactive, HTR5A inv ag inactive, MOR-DOR inv ag inactive, pCIP destab inactive, MIN6 prolif-1 inactive and OPRM1-OPRD1 ag inactive.
`Cc1ccc(C)c(S(=O)(=O)NC2CCS(=O)(=O)C2)c1` (stereo unspecified) gave HTR5A ag ctr inactive, HTR5A inv ag inactive, MOR-DOR inv ag inactive, MIN6 prolif-1 12, OPRM1-OPRD1 ag inactive and MIN6 prolif-2 inactive.
`O=C(NN=C1CCCCCCC1)c1ccc(F)cc1` gave HTR5A ag ctr inactive, HTR5A inv ag inactive, MOR-DOR inv ag inactive, pCIP destab inactive, MIN6 prolif-1 inactive and OPRM1-OPRD1 ag inactive.
Cc1oc2c(c1C(=O)c1ccc(Cl)cc1)C(=O)C(=O)c1ccccc1-2 was read as HTR5A ag ctr inactive, HTR5A inv ag inactive, MOR-DOR inv ag inactive, pCIP destab inactive and OPRM1-OPRD1 ag inactive.
`CCCCCCNC(=O)Nc1ccccc1` gave HTR5A ag ctr inactive, HTR5A inv ag inactive, MOR-DOR inv ag inactive, pCIP destab inactive, MIN6 prolif-1 8.2, OPRM1-OPRD1 ag inactive and MIN6 prolif-2 inactive.
`CCCCC(OC(=O)CN1C(=O)COc2ccccc21)C(=O)NC1CCCCC1` (stereo unspecified) gave HTR5A ag ctr inactive, HTR5A inv ag inactive, MOR-DOR inv ag inactive, pCIP destab inactive, MIN6 prolif-1 11, OPRM1-OPRD1 ag inactive and MIN6 prolif-2 inactive.
For Cc1cc(C)c(OCCNCc2ccccc2)c(C)c1 the results were HTR5A ag ctr inactive, HTR5A inv ag inactive, MOR-DOR inv ag inactive, pCIP destab inactive, MIN6 prolif-1 inactive and OPRM1-OPRD1 ag inactive.
Screening COc1cccc2c1c(NC(=O)Nc1ccc(F)cc1F)nn2C returned HTR5A ag ctr inactive, HTR5A inv ag inactive, MOR-DOR inv ag inactive, pCIP destab inactive, MIN6 prolif-1 6.8, OPRM1-OPRD1 ag inactive and MIN6 prolif-2 inactive.
COc1ccc(CNc2nc3ccc(C)cc3s2)c(OC)c1OC was read as HTR5A ag ctr inactive, HTR5A inv ag inactive, MOR-DOR inv ag inactive, pCIP destab inactive, MIN6 prolif-1 inactive and OPRM1-OPRD1 ag inactive.
